# From PubChem
# nsP2pro primary – CHIKV nsP2 protease inhibition, primary qHTS; Q8JUX6; FRET peptide cleavage, nsP2pro, fluorescence 1 h; Potency, µM (top dose mostly 24.9 µM), hits mostly inhibitors; hit rate 1.1% among 31,000; further: nearly all actives have a fitted effect of over 60% in size
# Target sequence (Q8JUX6 whole entry, looked up): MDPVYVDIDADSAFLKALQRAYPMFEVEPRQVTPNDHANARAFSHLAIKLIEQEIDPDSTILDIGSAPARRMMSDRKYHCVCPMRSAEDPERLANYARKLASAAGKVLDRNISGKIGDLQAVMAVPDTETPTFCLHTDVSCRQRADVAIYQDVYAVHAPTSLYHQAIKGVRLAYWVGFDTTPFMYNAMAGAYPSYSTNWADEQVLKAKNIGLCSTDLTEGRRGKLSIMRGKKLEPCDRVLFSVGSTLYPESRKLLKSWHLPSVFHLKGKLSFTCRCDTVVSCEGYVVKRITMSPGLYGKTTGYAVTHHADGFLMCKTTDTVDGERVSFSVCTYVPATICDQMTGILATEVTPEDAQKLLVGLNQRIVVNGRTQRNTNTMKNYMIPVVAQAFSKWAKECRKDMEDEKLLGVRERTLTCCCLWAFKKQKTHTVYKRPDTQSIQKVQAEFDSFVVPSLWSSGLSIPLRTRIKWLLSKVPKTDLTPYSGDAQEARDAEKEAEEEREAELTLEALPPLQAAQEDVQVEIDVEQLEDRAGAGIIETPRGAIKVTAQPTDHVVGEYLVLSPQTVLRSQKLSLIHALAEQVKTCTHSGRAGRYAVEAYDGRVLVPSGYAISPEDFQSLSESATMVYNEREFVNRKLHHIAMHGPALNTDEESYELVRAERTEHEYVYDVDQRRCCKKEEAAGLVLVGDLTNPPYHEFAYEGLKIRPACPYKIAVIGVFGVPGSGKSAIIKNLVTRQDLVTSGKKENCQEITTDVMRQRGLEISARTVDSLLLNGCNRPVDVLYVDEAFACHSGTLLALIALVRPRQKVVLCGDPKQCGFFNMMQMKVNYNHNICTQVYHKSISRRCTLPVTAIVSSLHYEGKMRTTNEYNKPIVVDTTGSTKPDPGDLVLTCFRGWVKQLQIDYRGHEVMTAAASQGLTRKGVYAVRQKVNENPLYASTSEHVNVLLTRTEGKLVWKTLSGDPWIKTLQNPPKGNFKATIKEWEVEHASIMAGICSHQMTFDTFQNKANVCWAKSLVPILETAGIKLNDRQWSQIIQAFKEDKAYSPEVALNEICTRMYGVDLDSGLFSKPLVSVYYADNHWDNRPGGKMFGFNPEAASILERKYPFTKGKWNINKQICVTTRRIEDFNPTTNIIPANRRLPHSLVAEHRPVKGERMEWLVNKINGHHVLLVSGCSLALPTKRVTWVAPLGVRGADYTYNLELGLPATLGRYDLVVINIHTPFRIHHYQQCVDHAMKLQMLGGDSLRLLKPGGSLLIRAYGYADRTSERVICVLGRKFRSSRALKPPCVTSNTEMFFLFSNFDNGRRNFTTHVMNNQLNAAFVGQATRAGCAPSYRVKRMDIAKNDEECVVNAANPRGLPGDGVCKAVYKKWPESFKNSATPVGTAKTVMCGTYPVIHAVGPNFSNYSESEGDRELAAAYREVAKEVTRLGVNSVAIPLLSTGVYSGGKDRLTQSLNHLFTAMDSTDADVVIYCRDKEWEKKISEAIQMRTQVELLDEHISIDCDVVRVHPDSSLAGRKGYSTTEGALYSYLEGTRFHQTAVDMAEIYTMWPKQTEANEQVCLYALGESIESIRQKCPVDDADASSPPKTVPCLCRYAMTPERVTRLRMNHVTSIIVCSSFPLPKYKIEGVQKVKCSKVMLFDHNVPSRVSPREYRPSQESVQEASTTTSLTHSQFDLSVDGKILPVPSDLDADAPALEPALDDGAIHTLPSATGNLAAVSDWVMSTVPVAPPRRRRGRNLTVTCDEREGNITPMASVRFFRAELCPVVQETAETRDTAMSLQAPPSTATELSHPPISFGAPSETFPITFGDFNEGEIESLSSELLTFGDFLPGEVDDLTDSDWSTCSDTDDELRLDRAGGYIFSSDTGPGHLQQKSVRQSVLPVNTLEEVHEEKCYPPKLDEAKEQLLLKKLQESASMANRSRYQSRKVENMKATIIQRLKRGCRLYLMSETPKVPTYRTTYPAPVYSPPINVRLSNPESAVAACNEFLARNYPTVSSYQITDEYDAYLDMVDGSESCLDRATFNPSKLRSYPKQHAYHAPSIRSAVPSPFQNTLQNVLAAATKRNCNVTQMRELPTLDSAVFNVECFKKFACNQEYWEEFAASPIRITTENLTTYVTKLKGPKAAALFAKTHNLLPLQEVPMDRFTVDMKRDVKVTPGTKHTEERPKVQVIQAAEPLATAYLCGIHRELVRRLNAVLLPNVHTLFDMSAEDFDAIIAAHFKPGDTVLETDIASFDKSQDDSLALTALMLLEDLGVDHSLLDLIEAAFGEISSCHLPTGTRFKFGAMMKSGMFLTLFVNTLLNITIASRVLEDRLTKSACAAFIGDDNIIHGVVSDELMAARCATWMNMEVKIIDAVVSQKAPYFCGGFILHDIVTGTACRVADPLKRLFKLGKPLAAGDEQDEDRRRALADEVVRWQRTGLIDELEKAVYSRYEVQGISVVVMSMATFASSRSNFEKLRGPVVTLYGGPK
#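 FRET cleavage of 2.5 uM peptide 2 by 150 nM CHIKV protease domain at pH 8.0 (Tris, Tween 20). Compounds at 7 concentrations (up to 25 uM) preincubated 15 min. Fluorescence read after 1 h at room temperature.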
# nsP2 cell sec – secondary cell-based test for CHIKV nsP2 protease inhibitors; shares compounds with nsP2pro primary; cell-based CHIKV nsP2 protease reporter assay; Potency, µM (series often up to 51.1 µM), hits mostly inhibitors; hit rate 10% among 450; AID 1964100; further: nearly all actives have a fitted effect of over 70% in size
# NSP2 full ctr – selectivity test for CHIKV nsP2 protease inhibitors: full-length NSP2 | Full-length CHIKV NSP2 protease enzymatic counterscreen | AID 1964101 | shares compounds with nsP2pro primary | hit rate 39% among 410 | Potency, µM (titrated, usually from 50.7 µM), most hits filed as inhibitors; further: nearly all actives have a fitted effect of over 65% in size
# Furin counter – inhibits human furin in a CHIKV nsP2 protease selectivity counterscreen | Potency, µM (doses to about 50.6 µM), usual class: inhibitors | hit rate 6% among 410 | shares compounds with nsP2pro primary | Recombinant human furin enzymatic counterscreen, fluorogenic substrate
# NS23 peptide cs – blocks CHIKV nsP2 protease cleavage of endogenous NS2/3 peptide | shares compounds with nsP2pro primary | Purified CHIKV nsP2 protease, endogenous NS2/3 peptide cleavage | Potency, µM (top dose mostly 51 µM), usual class: inhibitors | hit rate 34% among 410 | AID 1964103; further: nearly all actives have a fitted effect of over 55% in size
# Papain counter – inhibits papain in a CHIKV nsP2 protease selectivity counterscreen; hit rate 5% among 410; shares compounds with nsP2pro primary; purified papain protease activity, enzymatic inhibition; Potency, µM (top dose mostly 51 µM), most hits filed as inhibitors
# nsP2pro confirm – CHIKV nsP2 protease inhibition, confirmatory qHTS; hit rate 43% among 410; shares compounds with nsP2pro primary; CHIKV nsP2 protease enzymatic activity, qHTS; AID 1964105; Potency, µM (doses to about 25.5 µM), most hits filed as inhibitors; further: nearly all actives have a fitted effect of over 75% in size
# HCV NS3 counter – inhibits HCV NS3/4A protease in an nsP2pro selectivity counterscreen. Potency, µM (doses to about 50.9 µM), usual class: inhibitors. shares compounds with nsP2pro primary. hit rate 20% among 410. HCV NS3/4A protease biochemical counterscreen; further: nearly all actives have a fitted effect of over 55% in size
# A number is an active result; - = inactive; ? = inconclusive; [ ] = dose if it differs, or a comment. The full list was thinned out, with hits kept by preference. The call rests on the fitted dose curve.
SMILES,nsP2pro primary,others
COc1ccc(N2CC(COc3ccccc3)Oc3nc(C)ccc3C2=O)cc1 (centres undefined),-,
O=S(=O)(Nc1nccs1)c1ccc(NCc2cccc(F)c2O)cc1,-,
O=C1COc2ccc(N3CCCC3)nc2CN1Cc1ccc(C(F)(F)F)cc1,-,
CCCCc1ccc(NS(=O)(=O)c2ccc(F)cc2)cc1,-,
CCC(C)/C=C(C)/C=C/C1=CC2=CC(=O)C(C)(O)C(OC(C)=O)C2CO1 (centres undefined),-,
COC(=O)C1(O)C(OC(C)=O)CCC2C3(CC(c4ccoc4)OC3=O)C(C)=CCC21C(=O)OC (centres undefined),1.9µM,nsP2 cell sec=-;NSP2 full ctr=-;Furin counter=-;NS23 peptide cs=-;Papain counter=-;nsP2pro confirm=-;HCV NS3 counter=-
O=C1O[C@@H]2CN(c3ncccn3)C[C@@H]2N1CCc1ccc(F)cc1,-,
O=C(Nc1ccc(N2CCOCC2)c(C(=O)O)c1)c1ccc(Br)cc1,3.5µM,nsP2 cell sec=-;NSP2 full ctr=2.9µM;Furin counter=?;NS23 peptide cs=6.5µM;Papain counter=-;nsP2pro confirm=5.7µM;HCV NS3 counter=1.6µM
COc1ccccc1CNc1nc(-c2ccco2)nn1S(=O)(=O)c1ccc(Cl)cc1,8.91µM,nsP2 cell sec=-
CCN1C(=O)C2CC3(CCN(C(=O)c4cc(C)n(CCOC)c4C)CC3)CN2C1=O (centres undefined),-,
COc1ccc(CNc2nccc(CCC(F)(F)F)n2)cc1OC,-,
CCCC(=O)O[C@]1(C(=O)COC(C)=O)CC[C@H]2C3C[C@H](F)C4=CC(=O)C=C[C@]4(C)[C@@]3(F)[C@@H](O)C[C@@]21C (some centres undefined),-,
O=C1c2ccccc2C(=O)N1Cc1ccccc1,-,
CCOc1cc(CN2CCC(C(Cc3ccccc3F)N(C)C(=O)c3cccs3)CC2)ccc1O (centres undefined),-,
CCC(C)/C=C(C)/C=C/C1=CC2=CC(=O)C3(C)OC(C)(O)C(C(=O)OC)C3C2=CO1 (centres undefined),?,nsP2 cell sec=-;NSP2 full ctr=-;Furin counter=-;NS23 peptide cs=-;Papain counter=-;nsP2pro confirm=?;HCV NS3 counter=-
N#Cc1ccc(CN2CCCC3(Cc4ccccc4NC3=O)C2)cc1 (centres undefined),-,
Cc1ccc(-c2nc3cccc(C)n3c2Nc2ccc3c(c2)OCO3)o1,-,nsP2 cell sec=-;NSP2 full ctr=-;Furin counter=-;NS23 peptide cs=-;Papain counter=-;nsP2pro confirm=-;HCV NS3 counter=-
CC(=O)O[C@@](C)(C(=O)/C=C/C(C)(C)O)[C@H]1[C@H](O)C[C@@]2(C)[C@@H]3CC=C4[C@@H](C=C(O)C(=O)C4(C)C)[C@]3(C)C(=O)C[C@]12C,-,
CC(C)=CC[C@H]1O[C@]2(O)C([C@H]3CCC4[C@@]5(C)CC[C@H](O[C@@H]6O[C@H](CO)[C@H](O)[C@H](O[C@@H]7O[C@H](CO)[C@@H](O)[C@H](O)[C@H]7O)[C@H]6O[C@@H]6O[C@@H](C)[C@H](O)[C@@H](O)[C@H]6O)C(C)(C)C5CC[C@@]4(C)[C@]3(C)[C@H]2O)[C@@]1(C)O (some centres undefined),-[5.1 µM],
CC(C)(O)C1OC1C1=CC(=O)C2(C)OC2C1O (centres undefined),9.9µM,nsP2 cell sec=-;NSP2 full ctr=4.6µM;Furin counter=-;NS23 peptide cs=?;Papain counter=10µM;nsP2pro confirm=5µM;HCV NS3 counter=?
C=C1CC2C3(C)C(O)CC(=O)C(C)(C)C3C(O)C(OC(C)=O)C2(C)C2C(=O)OC(C)(C(=O)OC)C(=O)C12C (centres undefined),-,
Cc1ccc(S(=O)(=O)c2ccc([N+](=O)[O-])cn2)cc1,0.35µM,nsP2 cell sec=2.1µM;NSP2 full ctr=1.5µM;Furin counter=12µM;NS23 peptide cs=1.8µM;Papain counter=-;nsP2pro confirm=0.56µM;HCV NS3 counter=2.9µM
CCCNC(=O)N[C@@H]1CCC[C@@H](C(=O)NCCOC)CC(=O)N(C)C1,4µM,nsP2 cell sec=-;NSP2 full ctr=15µM;Furin counter=?;NS23 peptide cs=24µM;Papain counter=-;nsP2pro confirm=4.1µM;HCV NS3 counter=?
CC1=C2CC3C(CCC3(C)O)C(C)(O)CC2OC1=O (centres undefined),-,
COc1ccnc(NC(=S)N2CCN(c3cc(Cl)cc(Cl)c3)CC2)c1,-,
SMILES,nsP2pro primary,others
CC1(C)CC(=O)N(CCCCN2CCN(c3ncccn3)CC2)C(=O)C1,-,
Cc1ccc(-c2cc(C(=O)Nc3ccc(-n4cccn4)cc3)c3ccccc3n2)cc1C,-,
O=C(NCCc1nc2ccccc2n1CCOc1ccccc1F)C1CCCCC1,-,
Cc1ccc(-c2nc3ccccn3c2Nc2ccc3c(c2)OCO3)o1,-,
CC(=O)OC(C)(C)CCC(=O)[C@](C)(O)C1[C@H](O)C[C@@]2(C)C3CC=C4C(C[C@H](O)[C@@H](O)C4(C)C)[C@]3(C)C(=O)C[C@]12C (some centres undefined),-,
COCC1=C(C(=O)O)N2C(=O)[C@@H](NC(=O)/C(=N\OC)c3csc(N)n3)[C@H]2SC1,-,
CCC(C)/C=C(C)/C=C/C1=CC2=C(Cl)C(=O)C(C)(OC(C)=O)C(=O)C2=CN1CCCCC(N)C(=O)O (centres undefined),-,
Cc1nn(-c2ccc(F)cc2)c(C)c1[C@@H]1C=C[C@@H](NCc2ccc(C(C)C)cc2)C1,-,
C=C1C(=O)O[C@@H]2C(OC(=O)/C(C)=C\C)/C(C)=C\C(=O)/C=C(\C)C[C@H](O)[C@@H]12 (some centres undefined),?,nsP2 cell sec=?;NSP2 full ctr=-;Furin counter=-;NS23 peptide cs=?;Papain counter=-;nsP2pro confirm=-;HCV NS3 counter=?
O=C(C1CC1)N1CCC(C(=O)N2CC(Oc3ccc4c(c3)OCO4)C2)CC1,7.9µM,nsP2 cell sec=-;NSP2 full ctr=13µM;Furin counter=-;NS23 peptide cs=?;Papain counter=-;nsP2pro confirm=8µM;HCV NS3 counter=7.3µM
N#Cc1cnc(NS(=O)(=O)c2ccc(NC(=O)Cc3ccc(F)c(Cl)c3)cc2)s1,-,
COc1ccc(CNC(=O)c2cc(-c3cncc(C)c3)ncc2-c2nccs2)nc1OC,-,
Cc1nn(-c2ccc(C(F)(F)F)cc2)c(C)c1[C@@H]1C=C[C@@H](NCc2ccc(N(C)C)cc2)C1,-,
C=C[C@]1(C)C[C@H](O)[C@H]2C(=C)C(=O)O[C@@H]2[C@H]1C(=C)CO,?,nsP2 cell sec=?;NSP2 full ctr=?;Furin counter=-;NS23 peptide cs=-;Papain counter=-;nsP2pro confirm=?;HCV NS3 counter=-
O=C(O)CC[C@@H]1CN(C(=O)c2ccc(CO)o2)CC[C@@H]1N1CCOCC1,-,
CC(=O)Nc1sc2c(c1-c1nc3ccccc3s1)CCNC2,-,
N#Cc1ccc(-c2ccc(CNc3ccc(N4CCCCC4)cc3)o2)cc1,3.55µM,nsP2 cell sec=?;NSP2 full ctr=-;Furin counter=-;NS23 peptide cs=?;Papain counter=-;nsP2pro confirm=?;HCV NS3 counter=1.83µM
c1ccc(CNc2ncc(-c3ccc(N4CCOCC4)cc3)c3c2OCC3)cc1,-,
Cc1ccc(CN2CC(N(CC3CC3)C3CCOCC3)C2)cc1,-,
O=C(NC1CCCCC1)OC[C@H]1C[C@@H]2CCN1C[C@@H]2c1cc(C2CCCC2)nc(-c2ccncc2)n1,7.9µM,nsP2 cell sec=-;NSP2 full ctr=?;Furin counter=?;NS23 peptide cs=?;Papain counter=-;nsP2pro confirm=9µM;HCV NS3 counter=15µM
Cc1ccnc(NC(=S)N2CC3CN(c4ncc(C(F)(F)F)cc4Cl)CC3C2)c1 (centres undefined),-,
